Screening data deposited in PubChem BioAssay by National Center for Advancing Translational Sciences (NCATS).
Hits are enriched below; roughly 0.54% of the tested compounds scored in any of these assays.
BCR signal inh: inhibitors of chronic active B-cell receptor signaling | ABC-DLBCL IkBa-CBG/CBR reporter, luminescence ratio, 4 h | Potency, µM (highest dose often 46.1 µM), actives largely listed as inhibitors | actives 0.05% (n = 340,000); active = well fitted inhibition curve with a large enough effect in the signal ratio, with a control signal flat, not every such curve was filed as active; inconclusive = small, poorly fitted or top-dose-only effect, or effect the other way, or a change in a side signal; the % refers to the signal ratio
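Concentration-response series (up to 46 uM) were applied to TMD8 dual-reporter cells for 4 h at 37C with doxycycline. Green/red ratio, after filter-overlap correction, defined %Activity; red signal alone was normalised to basal cells and zero luminescence.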
TCR activator: T cell receptor activation; primary human leukocytes, anti-CD3, IL-2 HTRF, 48 h; Potency, µM (highest dose often 9.22 µM), actives largely listed as activators; 330,000 tested, under 10 active; AID 504894
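Primary human leukocytes receive a-CD3 beads and test compound and are incubated 48 hr. Secreted IL-2 is then assayed by HTRF, measuring 665nm acceptor emission after 320nm excitation of the europium donor.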
uPA generation: inhibitors of cell surface uPA generation; cell surface uPA generation assay, qHTS; Potency, µM (series often up to 38.3 µM), hits mostly inhibitors; actives 0.31% (n = 330,000); active = well fitted inhibition curve with a large enough effect; inconclusive = small, poorly fitted or top-dose-only effect; inactive = no such curve, though single readings can be large or run the other way; tested in mouse RAW 264.7 cells; also: nearly all actives have a fitted effect of over 55% in size
MBNL1-CUG inh: inhibitors of human MBNL1 binding to CUG repeat RNA | TR-FRET MBNL1-His/biotin-(CUG)12 binding, 665/545 ratio | Potency, µM (doses to about 57.5 µM), usual class: inhibitors | actives 0.036% (n = 280,000) | AID 2675; active = well fitted inhibition curve with a large enough effect in the signal ratio, with a control signal flat, not every such curve was filed as active; inconclusive = small, poorly fitted or top-dose-only effect, or effect the other way, or a change in a side signal; inactive = no such curve, though single readings can be large or run the other way; the % refers to the signal ratio
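Compound titration spanned 92 nM–58 uM against the MBNL1-His/biotin-(CUG)12 complex. After 60 min at room temperature with 5 nM streptavidin-XL665 and 0.055 ng/ul terbium anti-His, ratiometric 665/545 nm emission (Ex 340 nm) normalized to controls.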
Vif-APOBEC3F blk: inhibitors of Vif-A3F interaction; HeLa A3F-eYFP + Vif (tagged APOBEC3F with the HIV-1 protein that degrades it), YFP fluorescence increase; Potency, µM (top dose mostly 46.1 µM); actives 0.2% (n = 390,000); AID 602313; also: nearly all actives have a fitted effect of over 65% in size
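HeLa cells stably expressing Vif plus C-terminally eYFP-tagged A3F were seeded, incubated overnight at 37 deg C, dosed with compound, incubated overnight again at 37 deg C. Yellow fluorescence (Ex 488/Em 500-530) reported blocked Vif-mediated A3F-eYFP degradation.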
Vif-A3G inh: inhibitors of Vif-APOBEC3G interaction; Q9HC16; HeLa A3G-eYFP + Vif (tagged APOBEC3G with the HIV-1 protein that degrades it), YFP fluorescence, overnight; Potency, µM (top dose mostly 46.1 µM), usual class: inhibitors; actives 0.076% (n = 410,000); AID 602310; also: nearly all actives have a fitted effect of over 60% in size
Target sequence (Q9HC16 whole entry, looked up): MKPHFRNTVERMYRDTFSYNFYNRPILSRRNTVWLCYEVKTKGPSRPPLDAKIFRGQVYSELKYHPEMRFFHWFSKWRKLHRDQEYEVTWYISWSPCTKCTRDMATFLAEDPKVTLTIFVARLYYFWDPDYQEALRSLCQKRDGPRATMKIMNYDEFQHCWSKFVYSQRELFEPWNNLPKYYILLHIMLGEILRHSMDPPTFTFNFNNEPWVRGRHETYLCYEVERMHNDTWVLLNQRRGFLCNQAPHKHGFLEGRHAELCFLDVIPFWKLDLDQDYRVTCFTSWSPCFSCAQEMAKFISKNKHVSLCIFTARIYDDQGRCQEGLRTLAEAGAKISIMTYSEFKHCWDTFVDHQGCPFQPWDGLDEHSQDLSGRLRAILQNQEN
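Read-out is eYFP fluorescence (Ex 488/Em 500-530) from Vif-expressing HeLa A3G-eYFP cells; more signal means A3G escaped Vif-mediated degradation. Cells plated overnight, compound pinned in, incubated overnight at 37 deg C.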
Hits are given with their value; n = inactive; u = inconclusive; x = no result given. Unless noted, calls follow the shape of the dose curve; as a rule, active = well fitted curve in the direction sought with a large enough effect; inconclusive = small, poorly fitted or top-dose-only effect, or another doubt; inactive = no such curve, though single readings can be large; an effect the other way counts as inactive or inconclusive.

SMILES | BCR signal inh | TCR activator | uPA generation | MBNL1-CUG inh | Vif-APOBEC3F blk | Vif-A3G inh
Cc1[nH]c2ccccc2c1/C=C/C(=O)c1ccccc1 | u | n | n | n | 28µM | u
COc1ccc(OC)c(/C=N/NC(=O)c2[nH]nc3c2CCc2ccccc2-3)c1 | u | n | n | n | n | n
Cc1ccnc(NC(=O)Nc2ccc3c(c2)N(C)C(=O)CS3)c1 | n | n | n | u | 25.1µM | u
Cc1ccc(Nc2nc(-c3cccs3)cs2)nc1 | u | n | u | n | n | n
NS(=O)(=O)c1ccc(N/N=C/c2ccccc2C(=O)O)c([N+](=O)[O-])c1 | n | n | n | x | n | n
COC(=O)/C=C/c1cc(F)ccc1S(=O)(=O)Nc1ccccc1 | x | x | x | x | x | n
Cc1ccc(CNC(=O)c2c(Nc3ccccc3C)sc(C(=O)c3ccc(F)cc3)c2N)cc1 | 22.4µM | x | x | x | n | n
CC(=O)Nc1ccc(/C=C/c2ccnc3ccccc23)cc1[N+](=O)[O-] | x | x | x | x | x | n
Cc1ccc(C(=O)O/N=C(\N)c2ccccn2)c(Cl)c1 | u | n | u | n | n | n
Cc1ccc2oc(C(Cl)(Cl)Cl)cc(=O)c2c1 | 22.4µM | n | u | n | n | n
Cc1ccc2c(c1)CCC2=O | x | x | x | x | x | n
CC(C)(C)CC(C)(C)N=C1Nc2ccc(Cl)cc2NC12C[C@H]1CCC(=O)N3CC[C@@H](C2)[C@@H]13 (stereo not given in full) | x | x | x | x | x | n
Cc1cc(C)c(C(=O)OCC(=O)Nc2cccc(S(=O)(=O)N3CCCCC3)c2)c(C)c1 | n | n | 8.91µM | x | n | n
O=[N+]([O-])c1ccc(/C=C/C2=NN(c3ccccc3)C(c3ccco3)C2)o1 (stereo not given) | u | n | n | n | u | u
OC[C@H]1O[C@@H](n2cnc3c(NC4CCCC4)ncnc32)[C@H](O)[C@@H]1O | u | n | n | n | n | n
C/C=C(\NNC(C)=O)c1ccc(O)cc1 | x | x | x | x | x | n
CN(C)C1=NC[C@H](Cc2ccccc2)N1CCCC1CCCCC1 | n | n | u | x | n | n
COc1cc(/C=C2\SC(=S)N(Nc3ccccc3)C2=O)ccc1O | n | n | n | x | u | u
CCC(CO)[n+]1c(C)cc(/C=C2\Sc3ccccc3N2Cc2ccccc2)cc1C (stereo not given) | u | n | n | u | 11.2µM | 12.6µM
O=C(NCc1cccc(F)c1)c1cccc2c1C(=O)c1ccc(N3CCC(Cc4ccccc4)CC3)cc1S2(=O)=O | n | n | n | x | 32µM | 11µM
CN(/N=C/c1ccc(N(C)C)cc1)C1=NS(=O)(=O)c2ccccc21 | u | n | n | u | n | 4.5µM
O=S(=O)(c1ccc(C(F)(F)F)cc1)N1CCN(c2nc(-c3ccccc3)nc3ccccc23)CC1 | x | x | x | x | x | n
CCOC(=O)c1ccc(NC(=O)CSc2nc(-c3ccc(OC)cc3)cc(C(F)(F)F)c2C#N)cc1 | x | x | x | x | 25µM | u
CCN(Cc1cccc(S(=O)(=O)O)c1)c1ccc(C(=C2C=CC(=[N+](CC)Cc3cccc(S(=O)(=O)O)c3)C=C2)c2ccccc2S(=O)(=O)[O-])cc1 | x | x | x | x | x | n
Oc1ccc(-c2csc(Nc3ccccn3)n2)cc1O | u | n | 3.98µM | n | n | u
SMILES | BCR signal inh | TCR activator | uPA generation | MBNL1-CUG inh | Vif-APOBEC3F blk | Vif-A3G inh
CCOc1ccc(-n2nc3ccc(N)cc3n2)cc1 | n | n | 10µM | n | n | n
Cn1nnnc1Sc1ncnc2scc(-c3cccc(C(F)(F)F)c3)c12 | u | n | 8.91µM | x | n | u
Nc1c(Cl)cnn(-c2ccccc2)c1=O | x | n | n | x | n | n
O=c1oc2c3c4c(cc2c(C(F)(F)F)c1CCN1CCOCC1)CCCN4CCC3 | n | n | n | n | 7.9µM | u
COc1ccc2[nH]c3c(c2c1)CCNC3c1ccc([N+](=O)[O-])o1 (stereo not given) | n | n | n | u | 25.1µM | u
COc1ccc(CN2CC[C@H]3C=CC[C@@H](C(=O)NCc4cccnc4)[C@H]3C2=O)cc1OC | x | x | x | x | x | n
O=c1c(Cl)c(Cl)cnn1-c1ccccc1 | u | n | 3.5µM | u | n | u
